Inconclusive results are not listed. Entries that show only a call come without a potency. The source made the active and inactive calls. The call rests on the fitted dose curve; in most records, active means well fitted inhibition curve with a large enough effect; inconclusive means small, poorly fitted or top-dose-only effect; inactive means no such curve, though single readings can be large or run the other way.

The nature of the assay: Confirmation assay for measurement of the activity of small molecule inhibitors on Zika virus induced Caspase-3 activity in human astrocytoma cells. The note with it: SNB-19 ZIKV-induced caspase-3/7, luminescence, 6 h; series mostly up to 46.1 µM. The source says:
National Center for Advancing Translational Sciences [NCATS] Johns Hopkins University School of Medicine Florida State University Assay Overview: Increase in the Caspase-3 activity indicates an activation of apoptosis cell death pathway caused by Zika virus infection in certain types of neuronal cells including human neural progenitor cells (hNPCs), astrocytes, and astrocytoma cell line (SNB-19). This cell-based caspase-3 activity assay measures the increased caspase-3 activity in the astrocytoma cell line (SNB-19) after a 6-hour Zika virus infection with a luminescence readout. A decrease in the luminescence signal in this assay by small molecule treatment indicates an inhibitory effect of that small molecule on the Zika virus induced caspase-3 activity that may correlate with its effect on reduction of Zika virus caused cell death.
Assay Protocol Summary: The medium for SNB-19 cells is composed of RPMI 1640 (ATCC, Cat.# 30-2001), 10% fetal bovine serum (FBS) (GE healthcare Life Sciences, Cat.# SH30071.03), and 1% Pen/Strep (Gibco, Cat.# 15140-122). A Caspase-Glo 3/7 assay kit (catalog number G8092; Promega, Madison, WI) was used to detect caspase-3 activity induced by Zika virus infection in human cells. The reagent mixture was reconstituted as described in the protocol from the manufacturer. Polystyrene tissue culture treated and PDL coated white plates were obtained from Greiner Bio-One (Monroe, NC). Cells were seeded in 384- or 1536-well assay plates and cultured at 37 C with 5% CO2 for 16 to 20 hours. The typical cell seeding density in the 1536-well plate assay is 250 cells/well in 3ul medium for SNB-19 cells in tissue culture treated plates. Compounds were added to cells and incubated for one hour before addition of ZIKV solution to cells (2 FFU/cell). After incubation at 37 C with 5% CO2 for 6 hours, the reagent mixture of Caspase-Glo 3/7 assay kit was added to each well, followed by incubation at room temperature for 30 minutes. The luminescence intensity of the assay plates was measured using a ViewLux plate reader (PerkinElmer). Data were normalized by using the cell-containing wells without ZIKV as a negative control (0% induction of caspase 3/7 activity) and wells containing ZIKV infected cells (Caspase-3 activity induced) as a positive control (100% induction of caspase 3 activity). The percentage inhibitions of the increased Caspase-3 activity by small molecule inhibitors were then calculated.
In the case of `CCN1CCC(n2cc(CNc3cc(Cl)c4ncc(C#N)c(Nc5ccc(F)c(Cl)c5)c4c3)nn2)CC1`, the Potency entry is “inactive”. With `O=S(=O)(O)c1ccc2nc(-c3ccccc3)[nH]c2c1`, the Potency was 1.73 µM (active). For `C[C@@H]1CCN(C(=O)CC#N)C[C@H]1N(C)c1ncnc2[nH]ccc12` the value was “inactive”.

Turning to `CCC(C)SSc1ncc[nH]1` (stereo not given), the Potency result was “inactive”. For `O=C(/C=C/c1ccc(O)cc1)c1ccc(O)cc1O`, the Potency was 2.45 µM (active). For `NC(=O)c1cccc2[nH]c(-c3ccc([C@H]4CCCN4)cc3F)nc12` the value was 17.3 µM (active); for `COc1cc2nc(-c3ccc(N4CCN(C)CC4)cc3)nc(NCCN3CCOCC3)c2cc1OC`, “inactive”. For `CC(C)OC(=O)CCCC=CC[C@@H]1[C@H](C=C[C@@H](O)COc2cccc(C(F)(F)F)c2)[C@H](O)C[C@@H]1O` the value was “inactive”; for `O=S(=O)(O)CCSSCCS(=O)(=O)O`, “inactive”. For `CC[C@@]1(O)C[C@H](O[C@H]2C[C@H](N(C)C)[C@H](O[C@H]3C[C@H](O)[C@H](O[C@H]4CCC(=O)[C@H](C)O4)[C@H](C)O3)[C@H](C)O2)c2c(cc3c(c2O)C(=O)c2c(O)cccc2C3=O)[C@@H]1C(=O)OC` the value was “inactive”. As for `COc1ccnc2c1CCCCC2S(=O)c1nc2ccccc2[nH]1` (stereo not given), the Potency result is “inactive”. For `CN(C)c1ccc(N=NS(=O)(=O)O)cc1` the value was “inactive”; for `Cc1c(NC(=O)c2ccc(C(C)(C)C)cc2)cccc1-c1cn(C)c(=O)c(Nc2ccc(C(=O)N3CCOCC3)cc2)n1`, “inactive”. For `CS(=O)(=O)c1ccc(-c2cn3ccccc3n2)cc1` the value was 4.35 µM (active). For `O=C(/C=C/c1ccccc1)NCCO` the value was “inactive”.

For the compound `Cc1nc(-c2ccc(OCC(C)C)c(C#N)c2)sc1C(=O)O`, the Potency was 2.45 µM (active). For `O=C(O)CCC(=O)c1ccc(-c2ccccc2)cc1` the value was 24.5 µM (active); for `Cc1nc(N)sc1-c1ccnc(Nc2ccc(N3CCOCC3)cc2)n1`, “inactive”; for `CCCCCCCCCCCC(=O)[O][Sn]([CH2]CCC)([CH2]CCC)[O]C(=O)CCCCCCCCCCC`, “inactive”.

On to `CC(=O)Nc1ccc([C@H](C)C(=O)Nc2ncc(C(C)C)s2)cc1`, for which the Potency was 9.75 µM (active). For `CC(=O)Oc1ccccc1C(=O)Nc1ncc([N+](=O)[O-])s1` the value was 2.24 µM (active); for `C/C(=N\O)c1ccc(OCC(=O)N2CCCCC2)cc1`, 8.69 µM (active).

On to `CCCCCCCC/C=C/C(=O)O`, for which the Potency result is “inactive”. Turning to `O=C(CS)Nc1ccccc1`, the Potency entry was “inactive”. Regarding `COc1ccc2nc(NC(=O)Nc3ccccc3)sc2c1`, the Potency was 21.8 µM (active).

As to `CC(C)Oc1ccc2c(=O)c(-c3ccccc3)coc2c1`, the Potency is 12.3 µM (active).

Turning to `O=C(Nc1ccc([N+](=O)[O-])cc1Cl)c1cc(Cl)ccc1O`, the Potency was 1.95 µM (active).

Regarding `O=C(O)c1ccccc1NCCc1ccccc1`, the Potency result was “inactive”. For `CCCCCNC(=O)N1CCC(CN(Cc2ccc(Cl)cc2)Cc2ccc([N+](=O)[O-])s2)C1` (stereo not given) the value was “inactive”. Turning to `Cc1cccc(/C=C/c2ccccc2)n1`, the Potency is 12.3 µM (active). For `O=C1c2ccccc2C(=O)c2c(NCCc3ccc(O)cc3)ccc(NCCc3ccc(O)cc3)c21` the value was “inactive”; for `C[C@@H](O[C@H]1OCCN(Cc2n[nH]c(=O)[nH]2)[C@@H]1c1ccc(F)cc1)c1cc(C(F)(F)F)cc(C(F)(F)F)c1`, “inactive”; for `NC(N)=NN=C(/C=C/c1ccc([N+](=O)[O-])o1)/C=C/c1ccc([N+](=O)[O-])o1`, “inactive”. For `Cc1ccc(O)c(-n2nc3ccccc3n2)c1` the value was 7.74 µM (active); for `CN1CC(=O)N/C1=N/C(=O)Nc1cccc(Cl)c1`, 6.9 µM (active); for `C[C@H](NC(=O)C(=O)Nc1ccccc1C(C)(C)C)C(=O)N[C@@H](CC(=O)O)C(=O)COc1c(F)c(F)cc(F)c1F`, 0.615 µM (active). For `Oc1cc(O)cc(/C=C/c2ccc(O)c(O)c2)c1` the value was 6.15 µM (active); for `Cc1cc(O)c2ccccc2c1O`, “inactive”. For the compound `NC1CCC(Nc2nc(Nc3ccc(C(=O)N4CCCCC4)cc3)c3ncn(-c4cccc(F)c4)c3n2)CC1` (stereo not given), the Potency result is “inactive”. For `CNC1[C@H](O)C(O[C@@H]2C(O)C(O[C@H]3O[C@H]([C@@H](C)NC)CC[C@H]3N)[C@@H](N)C[C@H]2N)OC[C@]1(C)O` (stereo not given in full) the value was “inactive”.

The record behind these values is PubChem BioAssay AID1224853 (National Center for Advancing Translational Sciences (NCATS), 2016).
